Only a selection was taken, and hits are over-represented in it overall.
Pf Dd2 inh: qHTS Primary assay for Inhibitors of Plasmodium falciparum Dd2 growth in vitro. P. falciparum Dd2 growth, SYBR Green, 72 h. Potency, µM (highest dose often 28.9 µM), actives largely listed as inhibitors. actives 4.3% (n = 120,000). AID 1347417, 2020; active means well fitted inhibition curve with a large enough effect; further: nearly all actives have a fitted effect of over 65% in size
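Readout: SYBR Green fluorescence, 485 nm excitation, 535 nm emission, after ~16 h lysis at 37C. Before that, Dd2-infected red cells (2.5% hematocrit) grew 72 h with compound, 29 uM top final concentration.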
Hits are given with their value; [ ] = another dose, or the depositor's remark.

CCN(C(=O)C1CCN(S(=O)(=O)c2ccc3c(c2)CCCN3C(C)=O)CC1)c1cccc(C)c1 was read as Pf Dd2 inh 13µM.
Cc1cccc(OCC(=O)N2CCC(n3cc(-c4nc(C(C)C)no4)nn3)CC2)c1 was read as Pf Dd2 inh inactive.
`COc1ccc(C(=O)NC[C@H]2C[C@@H]3CCN2C[C@@H]3c2cc(-c3ccc(N(C)C)cc3)nc(C)n2)cc1` gave Pf Dd2 inh inactive.
Screening Cc1noc2c(NC3CCN(C)CC3)cc(-c3ccccn3)nc12 returned Pf Dd2 inh inactive.
COC(=O)c1c(-c2ccc(Cl)cc2)noc1N1CCN(c2cccc(C)c2C)CC1 was read as Pf Dd2 inh 4.5µM.
Screening O=C(c1ccccn1)N1CCC(N2CCCOC2=O)CC1 returned Pf Dd2 inh inactive.
Nc1c(C(=O)Nc2cccc(C(F)(F)F)c2)c2ccccn2c1C(=O)c1ccccc1 was read as Pf Dd2 inh inactive.
For O=C(c1ccc(F)c(F)c1)N1CCC(c2n[nH]c(=O)n2-c2ccccc2)CC1 the results were Pf Dd2 inh inactive.
O=C(NC1CCCCC1)[C@@H]1C[C@@H](O)CN1C1CCN(C(=O)c2cccc3nccnc23)CC1 was read as Pf Dd2 inh inactive.
Cc1oc(-c2ccc(C(=O)Nc3cccc(C(F)(F)F)c3)cc2)nc1CSc1ccccc1 was read as Pf Dd2 inh 11.2µM.
For Cc1nc(-c2ccccc2Br)cc([C@H]2CN3CC[C@H]2C[C@@H]3CNC(=O)c2ccc(C(C)(C)C)cc2)n1 the results were Pf Dd2 inh 3.16µM.
Screening COc1ccc(C)cc1Nc1c2c(nc3nc(-c4cccs4)nn13)CCCC2 returned Pf Dd2 inh inactive[0.594 µM].
For COc1cccc(CNC(=O)c2ccc(CSc3nc4ccncc4n3Cc3cccc(C)c3)cc2)c1 the results were Pf Dd2 inh 3.2µM.
Screening CCc1ccc(NC(=O)Cn2c(C)ccc(NS(=O)(=O)c3ccccc3)c2=O)cc1 returned Pf Dd2 inh inactive.
Cc1noc([C@@H]2CN(C(=O)c3ccoc3C)C[C@H]2CO)n1 was read as Pf Dd2 inh inactive.
For CCc1nc(C)cc(-c2cc(OC)c(OC)c(OC)c2)n1 the results were Pf Dd2 inh inactive.
For COc1ccc(-c2noc(-c3ccc(N4CCCOCC4)nc3)n2)cc1 the results were Pf Dd2 inh inactive.
For O=C(c1ccc(Cl)cc1)N1CCC(n2cc(-c3ccccc3)[nH]c2=O)CC1 the results were Pf Dd2 inh inactive.
`CN1C(=O)C2(CCN(Cc3cncs3)C2)c2ccccc21` (stereo not drawn) gave Pf Dd2 inh inactive.
Screening CC(C)NC(=O)N1CCCCC1c1nnc2n1CCNC2 (stereo not drawn) returned Pf Dd2 inh inactive.
`COC(=O)c1cccc2nc([C@H]3CCN(Cc4ccccc4C)C3)oc12` gave Pf Dd2 inh inactive.
`CCOc1ccccc1CN1CCC([C@@H]2CNC[C@H]2CO)CC1` gave Pf Dd2 inh inactive.
Cc1c(F)cccc1CN1CCC2(CC1)CC(c1ccccc1)C(=O)N2C (stereo not drawn) was read as Pf Dd2 inh inactive.
Screening CCc1ccccc1N(C)C(=O)Cc1c(C(=O)O)c(C)cn1C returned Pf Dd2 inh inactive.
For C=CCn1cc2c3c(cccc31)[C@H](CC(C)C)N[C@H](C(=O)NCCCN1CCCC1=O)C2 the results were Pf Dd2 inh inactive.
Screening O=C(COc1ccc(F)cc1)NCC(=O)N1CCCCCNC(=O)CC1c1ccccc1 (stereo not drawn) returned Pf Dd2 inh inactive.
CC(C)c1ccccc1NC(=O)Cn1ccn2nc(-c3ccccc3)c(CO)c2c1=O was read as Pf Dd2 inh inactive.
For CCc1ccccc1NC(=O)Nc1cc(C(=O)NCc2ccccc2OC)ccc1N1CCCC1 the results were Pf Dd2 inh inactive.
For O=S(=O)(C1CC1)N1CC[C@@](O)(c2ccccc2)[C@H]2CCCC[C@@H]21 the results were Pf Dd2 inh inactive.
Screening CNC(=O)N1CCC2(CC1)CN(C(C)=O)CC2COC (stereo not drawn) returned Pf Dd2 inh inactive.
CN(C)c1ccc(CN[C@H]2C[C@H]3C(=O)NC[C@@H](CCC(=O)NCc4ccc(F)cc4)N3C2)cc1 was read as Pf Dd2 inh inactive.
Screening COc1ccc(S(=O)(=O)NC[C@H]2COCc3nc4cc(C)ccc4n32)cc1 returned Pf Dd2 inh inactive.
Cc1ccc(NC(=O)NCC2CCN(Cc3cccc(Cl)c3)CC2)cc1Cl was read as Pf Dd2 inh 10µM.
Cc1cccc(OCC(=O)N2[C@@H]3CC[C@H]2CC(NC(=O)c2ccncc2)C3)c1 (stereo partly drawn) was read as Pf Dd2 inh inactive.
For COc1ccc(Nc2ccc3nnc(-c4ccccn4)n3n2)cc1 the results were Pf Dd2 inh inactive.
CN1C(=O)C2(CCN(Cc3ccsc3)C2)c2ccccc21 (stereo not drawn) was read as Pf Dd2 inh 5.6µM.
Cn1cc(CN2CCCC(COc3ccccc3C(=O)N3CCOCC3)C2)c2ccccc21 (stereo not drawn) was read as Pf Dd2 inh inactive.
OC[C@@H]1CN(C2CCCC2)C[C@H]1c1nc(-c2ccncc2)no1 was read as Pf Dd2 inh inactive.
CCN(CC)S(=O)(=O)c1ccc2oc(C(=O)N(C)Cc3ccccc3)c(C)c2c1 was read as Pf Dd2 inh inactive.
For Cc1[nH]c2ccccc2c1SCCNC(=O)c1ccc(F)cc1 the results were Pf Dd2 inh inactive.
`Cc1cccc(OCC(=O)N2CC(F)(F)C[C@H]2c2nnc(C)o2)c1` gave Pf Dd2 inh inactive.
COc1ccc2nc3n(c2c1)[C@@H](CNS(=O)(=O)c1ccccc1)COC3 was read as Pf Dd2 inh 8.9µM.
`O=C1NCCCCCCN(Cc2ccncc2)[C@@H]2CN(Cc3cccnc3)CC[C@H]12` gave Pf Dd2 inh inactive.
Screening COc1cc(NS(=O)(=O)c2cc(Br)cc3c2N(C(=O)C2CC2)CC3)cc(OC)c1 returned Pf Dd2 inh inactive.
Screening Cc1ccc(OCc2nc(C3CCCCN3C(=O)CCN3C(=O)NC(C)(C)C3=O)no2)cc1 (stereo not drawn) returned Pf Dd2 inh inactive.
Screening CCc1nnc(NC(=O)Cn2nc3c(cc2=O)CCCCC3)s1 returned Pf Dd2 inh inactive.
`O=C(Cc1ccc(F)cc1)N1CCC2(CN[S+](=O)([O-])c3cccnc3O2)C1` (stereo not drawn) gave Pf Dd2 inh inactive.
`CCC(C(=O)NC1CCCCC1)n1c(SCc2cccc(C)c2)nc2ccncc21` (stereo not drawn) gave Pf Dd2 inh inactive.
For Cc1cccc(NC(=O)N2CC=C(c3c[nH]c4ccccc34)CC2)c1C the results were Pf Dd2 inh 3.16µM.
For CC(C)c1noc([C@@H]2CCCN2C(=O)Cn2nnnc2CN(C)C(C)C)n1 the results were Pf Dd2 inh inactive.
Screening CC(=O)N[C@@H]1CN(Cc2cccn2C)C[C@H]1CO returned Pf Dd2 inh inactive.
Screening CCn1c(=O)n(CC)c2cc(N3CCCCC3)c(NC(=O)Nc3ccccc3Cl)cc21 returned Pf Dd2 inh 10µM.
For COc1ccc(OCC(=O)N2CCN(C(=O)c3ccc(OC)c(OC)c3)CC2)cc1 the results were Pf Dd2 inh inactive.
CC[C@H]1CN2CC[C@H]1C[C@@H]2CNCc1ccc(OC)cc1 was read as Pf Dd2 inh 8.9µM.
